Our source for the Potency values is PubChem BioAssay AID1347075 (National Center for Advancing Translational Sciences (NCATS), 2019).

The whole screen tested about 400,000 compounds, of which about 5,500 (1.4%) were called active. A call without a number means that no potency is given here. Inconclusive results (about 9%) are left out. Calls come from the whole dose curve; as a rule, active = well fitted cell-killing curve with a large enough effect; inconclusive = small, poorly fitted or top-dose-only effect, or effect the other way; inactive = flat fitted curve, though single readings scatter. The full list was thinned out, with actives kept by preference.
Potency is the fitted concentration of half-maximal effect.

The test in a line: qHTS assay for MDR1-selective chemotherapeutics: Primary screen using the parental adenocarcinoma cell KB-3-1. Note: nearly all actives have a fitted effect of over 60% in size. The note with it: KB-3-1 viability, CellTiter-Glo ATP luminescence, 72 h; series mostly up to 46.1 µM. In outline:
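Viability of parental KB-3-1 cells, measured by CellTiter-Glo luminescence, followed a 72 h incubation at 37 °C with pinned compounds in phenol-red-free DMEM containing 10% FBS.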
(In qHTS, concentration-response curves come from the screen itself.)
`COc1ccc(C2C(C#N)=C(/N=C/N3CCOCC3)OC3=C2C(=O)CC(C)(C)C3)cc1OC` (stereo unspecified): the Potency entry was “inactive”.

Take `O=C(CCNC(=O)c1ccc(Cl)cc1)NC1CCCc2ccccc21` (stereo unspecified): the Potency was 7.31 µM (active).

For `Cc1ccc2cccc(NC(=O)c3ccc(OC(C)C)cc3)c2n1`, the Potency result was “inactive”.

`N#Cc1c(-c2cccs2)nc(SCC(=O)c2ccc(Br)cc2)[nH]c1=O`: the Potency entry is “inactive”.

For the molecule `O=C(Nc1ccc(S(=O)(=O)N2CCc3ccccc3C2)cc1)c1ccccc1`, the Potency was 18.4 µM (active).

Consider `Cc1ccccc1NC(=S)N(CCCN1CCOCC1)Cc1cccs1`, for which the Potency entry is “inactive”.

As for `CSc1nc(Nc2ccc(F)cc2)cc(-c2ccccc2)n1`, the Potency entry is “inactive”.

Regarding `COc1ccc(N2CCN(S(=O)(=O)c3ccc4c(c3)CC(=O)N4)CC2)cc1`, the Potency entry is “inactive”.

Take `NC(=O)CSc1nc2c(oc3ccccc32)c(=O)n1Cc1ccccc1`: the Potency entry was “inactive”.

For the molecule `COc1ccc(C2C(C#N)=C(N)Oc3cc(N)ccc32)cc1OC` (stereo unspecified), the Potency was 16.4 µM (active).

For `Cc1ccc(CC2(C)C(=O)Nc3ccc(OC(F)(F)F)cc32)cc1` (stereo unspecified), the Potency entry was “inactive”.

As for `CCOc1ccccc1NC(=S)N1CCN(c2cccc(C)c2C)CC1`, the Potency entry is “inactive”.

On to `O=C(CSc1nnc(-c2ccncc2)n1-c1ccccc1)Nc1ccc(Cl)c(Cl)c1`, for which the Potency entry was “inactive”.

As to `Cc1ccccc1CN1CCC(CNC(=O)c2cc3ccc4cccnc4c3[nH]2)CC1`, the Potency entry was “inactive”.

Turning to `CCCCC12CN3CC(C)(CN(C1)C3c1ccc(O)c(OC)c1)C2=O` (stereo unspecified), the Potency entry is “inactive”.

On to `COc1ccccc1CNC(=O)C(Cc1ccccc1)NS(=O)(=O)c1ccc2c(c1)oc(=O)n2C` (stereo unspecified), for which the Potency entry was “inactive”.

Turning to `CCOC(=O)c1cc2c(=O)n3ccccc3nc2n(CC2CCCO2)c1=NC(=O)c1ccccc1Br` (stereo unspecified), the Potency entry was “inactive”.

As for `O=[N+]([O-])c1ccccc1S(=O)(=O)Nc1cccc2cccnc12`, the Potency entry was “inactive”.

Take `CC(=O)Nc1cccc(C(=O)OCC(=O)c2ccc3c(c2)OCO3)c1`: the Potency entry is “inactive”.

Take `Cc1csc2nc(COc3ccc(NC(=O)COc4ccccc4)cc3)cc(=O)n12`: the Potency result was “inactive”.

In the case of `CCOC(=O)c1ccc(N2C(=O)c3[nH]nc(-c4ccccc4)c3C2c2ccc(C(C)C)cc2)cc1` (stereo unspecified), the Potency is 18.4 µM (active).

`O=C(Nc1ccc2c(c1)OCO2)c1cc(-c2cccc(Cl)c2)on1`: the Potency result was “inactive”.

On to `COc1ccccc1CNC(=O)CCCCn1c(=O)c2ccccc2n(CC(=O)Nc2cc(Cl)ccc2C)c1=O`, for which the Potency entry was “inactive”.

With `CCn1cc(C(=O)OCC(=O)Nc2cc(C)cc(C)c2)c(=O)c2ccc(C)nc21`, the Potency result was “inactive”.

`CN(Cc1ccccc1)c1ccc(/C=C/c2ccnc3ccccc23)cc1`: the Potency result is “inactive”.

Regarding `Cc1cc2c(cc3c(SCc4cccc(Cl)c4)nnc(C)n32)o1`, the Potency result was “inactive”.

As to `Cc1cc(-c2ccc(S(=O)(=O)N3CCc4ccccc4C3)s2)on1`, the Potency result is “inactive”.

Take `COc1ccc(-n2c(=O)c3c(c4cc(OC)ccc4n3C)n(Cc3cccc(C)c3)c2=O)cc1`: the Potency result is “inactive”.

For the molecule `O=C1/C(=C\c2ccccc2Cl)SC(=S)N1CCC(=O)N1CCCc2ccccc21`, the Potency is 23.1 µM (active).

As to `CN(C)c1ccc(/C=C/C(=O)c2ccc(O)cc2)cc1[N+](=O)[O-]`, the Potency is 20.6 µM (active).

For `Cc1ccc(C)c(N2C(=O)N(Cc3c(F)cccc3Cl)c3ccccc3S2(=O)=O)c1`, the Potency entry was “inactive”.

Regarding `COC(=O)c1sc2ncccc2c1-n1c(C)ccc1C`, the Potency result was “inactive”.

In the case of `O=C(C[n+]1ccncc1)c1ccc2c(c1)CCCC2`, the Potency entry was “inactive”.

For `O=C(CSc1nc(-c2cccc(F)c2)[nH]c1-c1ccccc1)Nc1ccc2c(c1)OCO2`, the Potency result is “inactive”.

For the molecule `CCOC(=O)C1CCCN(C(=O)c2ccc(-n3ccc4ccccc43)s2)C1` (stereo unspecified), the Potency result was “inactive”.

As for `Fc1ccc2[nH]c3c(N4CCSCC4)ncnc3c2c1`, the Potency was 5.17 µM (active).

With `CC(=O)Nc1cnc(-c2ccc(O)cc2C)cn1`, the Potency result is “inactive”.

Take `Cc1ccc(CNC(=O)CCC(=O)N2Cc3ccccc3Oc3ncccc32)cc1`: the Potency entry is “inactive”.

As for `Cc1cccnc1NC(=O)c1cccc(S(=O)(=O)N2CCN(c3ccc(F)cc3)CC2)c1`, the Potency was 20.6 µM (active).

For `O=C(COc1ccccc1F)Nc1ccc(C(=O)OCc2cc(=O)n3nc(C4CC4)sc3n2)cc1`, the Potency entry was “inactive”.

For `COCCN(Cc1ccco1)C(=O)Cn1ncc2c([nH]c3ccccc32)c1=O`, the Potency entry was “inactive”.

Consider `CC(C)(O)C#Cc1ccc(CN2CCC(CO)(CCc3ccccc3)CC2)cc1`, for which the Potency result is “inactive”.

As to `Cc1ccc(-c2cc(C(=O)N/N=C/C=C/c3ccccc3)n[nH]2)o1`, the Potency entry is “inactive”.

For `CCOC(=O)CSC1=C(C#N)C(c2sccc2C)CC(=O)N1` (stereo unspecified), the Potency was 5.01 µM (active).

In the case of `COc1ccccc1CCNS(=O)(=O)c1cn(C)nc1C`, the Potency result is “inactive”.

On to `O=C(NCC(c1cccnc1)N1CCc2ccccc21)c1cccc(C(F)(F)F)c1` (stereo unspecified), for which the Potency entry was “inactive”.

As to `CCCCc1c(-c2ccc(Br)cc2)ncn1CCc1ccccc1OC`, the Potency was 16.4 µM (active).

Turning to `CCN(CCCNC(=O)CSc1cc(=O)n(C)c2cc(Cl)ccc12)c1cccc(C)c1`, the Potency entry was “inactive”.

Regarding `CNC(=O)c1cccc2nc3ccccc3nc12`, the Potency was 16.4 µM (active).

As for `CCCC(=O)Nc1nc2ccc(NC(=O)c3c(F)c(F)c(OC)c(F)c3F)cc2s1`, the Potency was 2.59 µM (active).

Consider `CSc1n[nH]c(-c2ccco2)n1`, for which the Potency result is “inactive”.

In the case of `COc1ccc(CCNc2ncnc3c2cnn3-c2ccc(C)cc2)cc1`, the Potency entry was “inactive”.

For `COc1ccccc1NC(=O)CSC1=Nc2ccccc2C2=NC(CC(=O)NCc3cccs3)C(=O)N12` (stereo unspecified), the Potency entry was “inactive”.

For `CC1=C(C(=O)Nc2ccccc2)C(c2ccc(C)cc2)n2nc(SCc3ccccc3C)nc2N1` (stereo unspecified), the Potency entry was “inactive”.

Take `CN(C)C1CN(Cc2cn(Cc3ccccc3)nn2)S(=O)(=O)C1` (stereo unspecified): the Potency result was “inactive”.

Regarding `O=S(=O)(NC1CC1)c1ccc(Cl)cc1`, the Potency entry was “inactive”.

Consider `O=C(Cn1nc(CNc2ccc(Cl)cc2)[n+]2c1CCCCC2)c1ccc(Cl)cc1`, for which the Potency was 16.4 µM (active).

Regarding `CC(=O)Nc1ccc(NC(=O)CCCc2nc(-c3ccc(C(C)(C)C)cc3)no2)cc1`, the Potency entry is “inactive”.

In the case of `CCN(CCCNC(=O)c1c(C)oc2ncn(CC(C)C)c(=O)c12)Cc1ccccc1`, the Potency entry was “inactive”.

`CS(=O)c1ccc(/C=C2\C=Cc3ccccc32)cc1` (stereo unspecified): the Potency result is “inactive”.

As to `CC(C)(C)n1nc(Cc2cccc3ccccc23)c(C#N)c1N`, the Potency result was “inactive”.

Turning to `Cc1ccc(Nc2nc3ccccc3nc2-n2nc(C)cc2C)c(Cl)c1`, the Potency entry was “inactive”.

As for `N#Cc1ccc(OC2=NS(=O)(=O)c3ccccc32)cc1`, the Potency result was “inactive”.

As to `Cc1cc(C)cc(Nc2ncnc3onc(-c4ccc(F)cc4)c23)c1`, the Potency entry is “inactive”.

On to `CCc1ccccc1NC(=O)/C(=C/c1ccccc1)c1ccccc1`, for which the Potency result is “inactive”.

In the case of `COc1ccc(C(O)c2nc(-c3ccc4c(c3)OCO4)cs2)cc1` (stereo unspecified), the Potency entry is “inactive”.

Take `CCOC(=O)/C(=C\c1ccc([N+](=O)[O-])cc1)C(=O)c1cc(C(C)=O)c(Nc2ccccc2)s1`: the Potency was 3.26 µM (active).

Regarding `Cc1ccc([N+](=O)[O-])cc1S(=O)(=O)N1CCCN(C)CC1`, the Potency entry is “inactive”.

Turning to `CSc1nc(N(C)NC(=O)c2cccc(C)c2)c2ccccc2n1`, the Potency was 0.184 µM (active).

Consider `COc1cc(NC(=O)c2cc(C3CC3)nc3c2c(C)nn3-c2ccccc2)cc(OC)c1`, for which the Potency entry was “inactive”.

Take `O=C(NCc1ccc(F)cc1)c1ccc2nc(N3CCCCC3)sc2c1`: the Potency entry is “inactive”.

As for `O=C1C=C(c2cc(C(F)(F)F)cc(C(F)(F)F)c2)C[C@@H](c2ccc3c(c2)OCO3)C1`, the Potency result was “inactive”.

For the molecule `CCOc1ccc(NC(=O)c2cn(C3CCCCC3)c(=O)c3c2c2ccccc2n3C)cc1`, the Potency entry is “inactive”.

`COc1ccc2cc(CNc3ccc(OC)c(OC)c3)c(=O)n(CC(=O)Nc3ccccc3F)c2c1`: the Potency result was “inactive”.

In the case of `O=C(c1ccc(C(F)(F)F)cc1)N1CCC(=O)N([C@H](COCc2ccccc2)Cc2ccccc2)CC1`, the Potency entry was “inactive”.

Turning to `CCOC(=O)c1ccc(NC(=O)c2c(NCc3cccc(OC)c3)sc3c2CCC3)cc1`, the Potency result was “inactive”.

For the molecule `CN(C(=N)N)c1ccc(/C=C2\C=Cc3ccccc32)cc1`, the Potency result is “inactive”.

As to `COc1ccccc1N1CCN(C(=O)c2cc(=O)c3cc(C)cc(C)c3o2)CC1`, the Potency was 0.206 µM (active).

Turning to `c1ccc(Cc2cc[n+](Cc3ccccc3)cc2)cc1`, the Potency is 18.4 µM (active).

Consider `CCOC(=O)CCP(=O)(O)C(O)(c1ccccc1)c1ccccc1`, for which the Potency result was “inactive”.

Consider `Fc1ccccc1Oc1ncnc2c1oc1ccccc12`, for which the Potency entry is “inactive”.

Turning to `CCN(CC)c1ccc(NC(=O)CN2CCN(CC(=O)Nc3ccc(Cl)cc3)CC2)cc1`, the Potency entry is “inactive”.

In the case of `CC(=O)Nc1ccc2nc(NC(=O)CS(=O)(=O)c3ccc(F)cc3)sc2c1`, the Potency result is “inactive”.

Take `COc1cccc(-c2cc3nc(NCCOc4ccccc4Cl)n(C)c(=O)c3s2)c1`: the Potency result was “inactive”.

On to `CC(=O)Nc1cccc(-c2ccnc3c2CC(C)(C(=O)NCc2ccccc2)O3)c1` (stereo unspecified), for which the Potency was 2.91 µM (active).

For `Cc1nc(N=C(N)N)nc2c(C)cccc12`, the Potency was 10.3 µM (active).

Take `Cc1[nH]c2ccc(C(=O)N3CCN(C)CC3)cc2c1C`: the Potency entry is “inactive”.

Take `COc1cc(OC)cc(C(=O)N[C@H](C(=O)OCC(=O)NC(C)c2ccccc2)C(C)C)c1` (stereo partly specified): the Potency entry is “inactive”.

Take `COc1cccc(N2CCN(S(=O)(=O)c3cc(Br)cc4c3N(C(=O)C3CC3)CC4)CC2)c1`: the Potency entry was “inactive”.

Take `N#Cc1ccc[n+](CC(=O)c2ccc(O)c(O)c2)c1`: the Potency result is “inactive”.

For `N#CC1=C(N)Oc2cc(O)ccc2C1C1CCCCC1` (stereo unspecified), the Potency entry was “inactive”.

Turning to `Cn1c(=O)c2c(ncn2CCc2ccccc2)n(C)c1=O`, the Potency entry is “inactive”.

Regarding `CC1(C)C=Cc2c(ccc(C(=O)/C=C/c3ccccc3)c2O)O1`, the Potency entry was “inactive”.

Turning to `CCn1c2ccccc2c2cc(NC(=O)COc3ccc(C)cc3C)ccc21`, the Potency result was “inactive”.

Turning to `CCOC(=O)C=Cc1ccc(C(=O)OCC)[nH]1`, the Potency is 7.31 µM (active).

On to `COc1ccccc1CN1CCN(Cc2cc(OC)c(OC)cc2OC)CC1`, for which the Potency entry was “inactive”.

In the case of `COc1ccc(CNC(=O)CSCc2nc(-c3ccccc3F)oc2C)cc1`, the Potency entry was “inactive”.

`CCCCn1cc(S(=O)(=O)c2ccc(OCC)cc2)c(=O)c2cc(OC)c(OC)cc21`: the Potency result is “inactive”.

Consider `Cc1ccc(S(=O)(=O)N2CCN(c3nc(-n4cnc5ccccc54)nc4ccccc34)CC2)cc1`, for which the Potency entry is “inactive”.

Take `CCOC(=O)CSC1=Nc2ccccc2C2=NC(CCC(=O)NCc3ccc(F)cc3)C(=O)N12` (stereo unspecified): the Potency entry is “inactive”.

In the case of `CCOC(=O)c1ccc(-c2ccc(/C=C(\C#N)C(=O)Nc3ccc(C)cc3)o2)cc1`, the Potency entry was “inactive”.
